This assay addresses Follicle-stimulating hormone receptor (Homo sapiens) (UniProt P23945). The experiment in a line: qHTS for antagonists of the Thyroid Stimulation Hormone Receptor: Hit Validation with Follickle Stimulating Hormone Receptor (FSHR). The note with it: FSHR-expressing cells, cAMP HTRF, antagonist counterscreen; hits give high values. An excerpt: The thyroid-stimulating hormone receptor (TSHR) is a member of the 7 trans-membrane-spanning receptor (7TMR) family of cell surface receptors. TSHR-mediated hyperthyroidism is important in thyroid pathology. The development of small molecule antagonists of TSHR may lead to therapeutic approaches for TSHR-mediated hyperthyroidism caused by constitutively activating mutations or stimulating auto-antibodies associated with Graves' disease. Graves' disease is the leading cause of hyperthyroidism and is caused by autoantibodies that stimulate TSHR (TsAbs) causing thyroid growth and unregulated overproduction of thyroid hormones and existing treatments have liabilities (agranulocytosis). In addition, TSHRs are known to be expressed in multiple extrathyroidal tissues including bone, brain, kidney, testis, fat and cells of the immune system but the role of the TSHR in these tissues is not clear. Therefore, TSHR antagonists/inverse agonists could be used as probes of extrathyroidal TSHR function. Finally, TSHR inverse agonists, which are a subclass of antagonists that inhibit agonist-independent (or basal or constitutive) TSHR signaling, could be used to inhibit TSH-independent signaling in patients with recurrent or metastatic thyroid cancer who are receiving thyroid hormone to suppress TSH. […]
For orientation: qHTS replaces the single test concentration by a dilution series.

Each structure is given as a SMILES string. Calls of active or inactive are those of the source.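 How the source made its calls: active means max inhibition of at least 60%; inconclusive means max inhibition above 30% but below 60%; inactive means max inhibition of 30% or less.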

Chain of Follicle-stimulating hormone receptor (Homo sapiens) (P23945 whole entry, looked up): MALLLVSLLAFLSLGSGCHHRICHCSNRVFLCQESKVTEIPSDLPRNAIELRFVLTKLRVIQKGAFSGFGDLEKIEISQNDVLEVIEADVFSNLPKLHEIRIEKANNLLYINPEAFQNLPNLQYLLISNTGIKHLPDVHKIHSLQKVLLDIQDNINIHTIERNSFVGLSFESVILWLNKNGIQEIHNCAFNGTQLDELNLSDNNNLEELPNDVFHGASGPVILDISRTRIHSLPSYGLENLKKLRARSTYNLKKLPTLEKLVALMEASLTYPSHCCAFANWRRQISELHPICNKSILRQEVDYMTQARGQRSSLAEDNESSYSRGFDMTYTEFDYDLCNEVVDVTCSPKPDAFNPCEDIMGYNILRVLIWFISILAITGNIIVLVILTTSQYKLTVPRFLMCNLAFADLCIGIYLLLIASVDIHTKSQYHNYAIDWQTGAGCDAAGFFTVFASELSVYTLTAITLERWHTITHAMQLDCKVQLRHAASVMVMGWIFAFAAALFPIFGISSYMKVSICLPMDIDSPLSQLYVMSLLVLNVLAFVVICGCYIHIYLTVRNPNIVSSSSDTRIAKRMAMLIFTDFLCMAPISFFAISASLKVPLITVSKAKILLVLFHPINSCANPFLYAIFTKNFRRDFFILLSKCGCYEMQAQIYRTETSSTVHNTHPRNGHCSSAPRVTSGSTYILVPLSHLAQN

As for `COC(=O)C1=C(c2ccc(-c3ccccc3)c(F)c2)C[C@@H]2CC[C@H]1N2C(=O)NCCOc1ccccc1`, the max inhibition was 79.5% (active).
